In test [1] the test system is Plasmodium falciparum Sir2 (PF13_0152, Sir2A). As to the kind of experiment: pfSir2 binders on small-molecule microarrays, primary screen, biochemical, small-molecule microarray, 635 nm fluorescence (AID 1098).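 Note: score merges spot fluorescence intensity with its signal-to-noise ratio.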 As to conditions: small-molecule microarray binding, fluorescence 635 nm; higher = more signal.
Test [2] can be described thus: small-molecule microarray binders of probe aDKK1, primary screen, biochemical, biotinylated probe, 635/667 nm fluorescence (AID 1099).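 Note: score merges 667nm spot fluorescence with signal to noise across triplicate slides.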 As to conditions: higher = more signal.
A short description of test [3]: small-molecule microarray binders of probe aCHRDL2, primary screen, biochemical, biotinylated probe, 635/667 nm fluorescence (AID 1100). As to conditions: higher = more signal.
The nature of test [4]: splicing luciferase reporter signal modulators, primary screen, spliceosome inhibition project, cell-based, HEK293, splice +/- reporter (AID 1101).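 Note: HEK293 cells carrying a splicing-competent luciferase reporter gene; test concentration not given here.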 As to conditions: luminescence, 24 h, higher = more signal, called active from +8 up or from −8 down.
Test [5] has as its target Fibroblast growth factor 10 (Homo sapiens) (UniProt O15520). Kind of test: FGF10 binders on small-molecule microarrays, primary screen, biochemical, small-molecule microarray, 635 nm fluorescence (AID 1102). Particulars: FGF10 binding, fluorescence 635 nm, higher = more signal.
Test [6] deals with glycogen synthase kinase-3 (GSK3A per assay name; protocol says GSK3B). As to the kind of experiment: GSK3 binders on small-molecule microarrays, primary screen, biochemical, small-molecule microarray, 635 nm fluorescence, GSK3A (AID 1103). Note: the record names both GSK3A and GSK3B. Particulars: small-molecule microarray binding, fluorescence 635 nm; higher = more signal.
The target in test [7] is Epidermal growth factor receptor (Homo sapiens) (UniProt P00533). Kind of test: EGFR binders on small-molecule microarrays, primary screen, biochemical, small-molecule microarray, 635 nm fluorescence (AID 1104).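 Note: score merges 667 nm emission intensity with spot signal to noise over triplicate slides.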 Particulars: EGFR binding, higher = more signal.
Chain of Epidermal growth factor receptor (Homo sapiens) (P00533 whole entry, looked up): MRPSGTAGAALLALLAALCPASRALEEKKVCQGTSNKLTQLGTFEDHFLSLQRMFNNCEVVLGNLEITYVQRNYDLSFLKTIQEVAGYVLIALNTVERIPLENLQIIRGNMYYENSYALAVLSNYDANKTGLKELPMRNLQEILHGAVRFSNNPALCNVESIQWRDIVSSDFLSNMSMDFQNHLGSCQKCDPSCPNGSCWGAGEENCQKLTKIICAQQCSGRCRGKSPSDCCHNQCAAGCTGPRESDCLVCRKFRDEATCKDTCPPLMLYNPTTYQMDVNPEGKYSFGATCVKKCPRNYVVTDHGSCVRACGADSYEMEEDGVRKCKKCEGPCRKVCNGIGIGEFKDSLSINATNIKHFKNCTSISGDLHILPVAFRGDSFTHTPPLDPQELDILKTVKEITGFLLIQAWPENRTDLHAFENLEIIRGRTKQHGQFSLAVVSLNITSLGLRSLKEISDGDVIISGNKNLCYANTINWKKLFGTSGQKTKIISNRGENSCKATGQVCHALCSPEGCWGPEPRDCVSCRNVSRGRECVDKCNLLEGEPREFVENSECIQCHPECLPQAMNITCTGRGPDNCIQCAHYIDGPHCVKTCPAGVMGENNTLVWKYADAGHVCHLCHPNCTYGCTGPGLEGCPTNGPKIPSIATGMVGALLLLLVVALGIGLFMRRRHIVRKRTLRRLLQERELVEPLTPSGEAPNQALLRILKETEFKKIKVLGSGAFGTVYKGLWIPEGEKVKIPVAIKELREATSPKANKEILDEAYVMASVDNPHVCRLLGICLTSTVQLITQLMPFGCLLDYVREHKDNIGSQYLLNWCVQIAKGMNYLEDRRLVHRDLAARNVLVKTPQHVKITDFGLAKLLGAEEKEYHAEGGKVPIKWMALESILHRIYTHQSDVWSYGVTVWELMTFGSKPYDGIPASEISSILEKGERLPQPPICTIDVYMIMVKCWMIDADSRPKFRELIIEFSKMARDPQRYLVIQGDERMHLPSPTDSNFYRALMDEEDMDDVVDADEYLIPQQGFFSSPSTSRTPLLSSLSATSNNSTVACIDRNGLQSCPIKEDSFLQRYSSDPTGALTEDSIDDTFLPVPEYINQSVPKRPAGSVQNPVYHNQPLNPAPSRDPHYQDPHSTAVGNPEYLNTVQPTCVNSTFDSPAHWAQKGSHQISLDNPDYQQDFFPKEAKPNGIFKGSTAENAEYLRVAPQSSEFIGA
The target of test [8] is Follistatin-related protein 3 (Homo sapiens) (UniProt O95633). Kind of test: FSTL3 binders on small-molecule microarrays, primary screen, biochemical, small-molecule microarray, 635 nm fluorescence (AID 1105).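 Note: score merges emission near 667 nm and signal to noise per printed spot across three slides.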 As to conditions: FSTL3 binding, higher = more signal.
Chain of Follistatin-related protein 3 (Homo sapiens) (O95633 whole entry, looked up): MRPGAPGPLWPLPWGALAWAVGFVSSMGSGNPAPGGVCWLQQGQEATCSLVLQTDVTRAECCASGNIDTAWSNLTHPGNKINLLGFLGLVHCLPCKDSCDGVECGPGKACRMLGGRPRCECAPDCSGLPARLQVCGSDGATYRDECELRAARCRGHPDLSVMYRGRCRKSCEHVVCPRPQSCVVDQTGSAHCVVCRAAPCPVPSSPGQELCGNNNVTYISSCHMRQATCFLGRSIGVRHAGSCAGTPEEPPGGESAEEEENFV
For test [9], the target named is Dickkopf-related protein 1 (Homo sapiens) (UniProt O94907). As to the kind of experiment: DKK1 binders on small-molecule microarrays, primary screen, biochemical, small-molecule microarray, 635 nm fluorescence scan (AID 1106).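 Note: score merges emission near 667 nm with signal to noise over three replicate slides.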 As to conditions: DKK1 binding, higher = more signal.
Chain of Dickkopf-related protein 1 (Homo sapiens) (O94907 whole entry, looked up): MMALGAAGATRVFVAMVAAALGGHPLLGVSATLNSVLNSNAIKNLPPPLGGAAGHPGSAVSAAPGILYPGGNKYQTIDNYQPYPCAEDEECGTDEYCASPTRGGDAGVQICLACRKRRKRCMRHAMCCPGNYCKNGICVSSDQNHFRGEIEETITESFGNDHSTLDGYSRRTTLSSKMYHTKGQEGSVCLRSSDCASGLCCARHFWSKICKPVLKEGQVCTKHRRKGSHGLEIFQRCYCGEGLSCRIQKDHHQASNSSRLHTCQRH
Test [10] concerns Inhibin beta A chain (activin A). Kind of test: INHBA (activin A) binders on microarrays, primary screen, biochemical, small-molecule microarray, 635 nm fluorescence scan (AID 1107).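 Note: mouse activin A protein probed at 4.33 µg/mL on printed slides; score merges bound-protein fluorescence near 667 nm with spot signal-to-noise.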 As to conditions: small-molecule microarray binding, higher = more signal.
Test [11] concerns Human papillomavirus type 1a protein E7 (residues 44-93). As to the kind of experiment: HPV1a E7 fragment binders on microarrays, primary screen, biochemical, small-molecule microarray, residues 44-93, 635 nm fluorescence (AID 1108).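 Note: E7 fragment applied at 1 µg/mL in TBST for 1 h at 4 C; score combines spot fluorescence with its signal to noise ratio.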 Particulars: small-molecule microarray binding, fluorescence 635 nm; higher = more signal.
Test [12] can be described thus: modulators of HCV replicon luciferase signal, primary screen, HCV replication inhibitor project, Huh7 cells, luciferase reporter (AID 1109).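 Note: huh7 hepatoma cells harbouring a luciferase neomycin HCV replicon reporter; luciferase luminescence as measure of HCV replicon replication; test concentration not given here.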 Particulars: 48 h, higher = more signal.
The target of test [13] is Left-right determination factor 2 (Homo sapiens) (UniProt O00292). Kind of test: LEFTY2 binders on small-molecule microarrays, primary screen, biochemical, small-molecule microarray, 635 nm fluorescence scan (AID 1110). As to conditions: LEFTY2 binding, higher = more signal.
Chain of Left-right determination factor 2 (Homo sapiens) (O00292 whole entry, looked up): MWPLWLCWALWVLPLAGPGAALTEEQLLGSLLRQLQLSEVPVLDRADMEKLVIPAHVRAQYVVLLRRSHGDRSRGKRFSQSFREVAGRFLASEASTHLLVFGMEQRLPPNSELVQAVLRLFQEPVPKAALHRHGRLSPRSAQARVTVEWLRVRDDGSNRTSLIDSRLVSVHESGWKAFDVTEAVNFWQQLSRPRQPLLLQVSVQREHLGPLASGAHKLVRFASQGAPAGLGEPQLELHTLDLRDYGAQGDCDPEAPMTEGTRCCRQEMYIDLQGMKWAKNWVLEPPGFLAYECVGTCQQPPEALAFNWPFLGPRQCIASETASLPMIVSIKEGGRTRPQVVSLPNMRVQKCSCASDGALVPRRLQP
Test [14] addresses Calmodulin-1 (Homo sapiens) (UniProt P0DP23). Kind of test: CALM1 binders on microarrays, EGTA buffer, profiling panel, biochemical, small-molecule microarray, Cy5-labelled CALM1 (AID 1111).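 Note: labelled calmodulin applied in Tris saline Tween buffer holding calcium plus EGTA and DTT.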 As to conditions: Cy5-CALM1 binding fluorescence, higher = more signal.
For test [15] the target is unchanged. Kind of test: calcium-bound CALM1 binders on microarrays, profiling panel, artefact control for SMM control-protein annotation, biochemical, small-molecule microarray, Cy5-labelled CALM1, plus calcium (AID 1112).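 Note: score merges spot fluorescence with signal to noise from triplicate slides.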 As to conditions: Cy5-CALM1 binding fluorescence, higher = more signal.
A short description of test [16]: small-molecule microarray binders of probe aWnt5a, primary screen, biochemical, biotinylated probe, 635/667 nm fluorescence (AID 1113).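 Note: score merges 667 nm fluorescence intensity with signal-to-noise per printed feature.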 Particulars: higher = more signal.
Test [17] can be described thus: small-molecule microarray binders of probe aShh, primary screen, biochemical, biotinylated probe, 635/667 nm fluorescence (AID 1114).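 Note: probe is biotin-labelled aShh protein from a stem cell growth factor screen; measures binding of labelled protein to compounds printed on the slide; score merges feature fluorescence at 667 nm with signal-to-noise.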 Particulars: higher = more signal.
Test [18] in a line: small-molecule microarray binders of probe aNog, primary screen, biochemical, biotinylated probe, 635/667 nm fluorescence (AID 1115).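 Note: probe is biotinylated aNog protein used at 0.15 µg/mL for 1 h at 4 C; z-score combines 667 nm fluorescence of each spot with its signal to noise.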 Particulars: higher = more signal.
For test [19], the target named is Torsin-1A-interacting protein 1 (Homo sapiens) (UniProt Q5JTV8). As to the kind of experiment: LAP1 binders from COS7 cell lysate, primary screen, small-molecule microarray, 635/667 nm fluorescence (AID 1116). As to conditions: COS7-hLAP1 lysate binding, 635 nm fluorescence, higher = more signal.
Chain of Torsin-1A-interacting protein 1 (Homo sapiens) (Q5JTV8 whole entry, looked up): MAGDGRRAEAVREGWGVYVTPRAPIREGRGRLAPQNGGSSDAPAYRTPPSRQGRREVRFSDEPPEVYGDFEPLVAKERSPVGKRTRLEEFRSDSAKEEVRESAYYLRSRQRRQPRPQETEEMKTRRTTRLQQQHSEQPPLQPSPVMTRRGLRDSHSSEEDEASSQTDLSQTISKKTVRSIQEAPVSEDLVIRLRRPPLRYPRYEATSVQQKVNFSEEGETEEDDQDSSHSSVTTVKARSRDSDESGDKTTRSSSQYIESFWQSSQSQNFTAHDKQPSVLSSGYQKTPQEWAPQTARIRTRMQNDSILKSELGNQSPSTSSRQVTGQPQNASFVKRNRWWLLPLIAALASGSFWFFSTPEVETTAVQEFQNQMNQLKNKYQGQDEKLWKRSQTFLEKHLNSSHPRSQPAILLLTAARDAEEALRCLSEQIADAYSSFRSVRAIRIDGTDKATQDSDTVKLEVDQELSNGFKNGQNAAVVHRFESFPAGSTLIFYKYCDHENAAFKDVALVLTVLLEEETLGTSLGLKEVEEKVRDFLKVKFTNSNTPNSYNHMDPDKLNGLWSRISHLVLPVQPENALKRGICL
Test [20] deals with Alpha-bungarotoxin (Bungarus multicinctus) (UniProt P60615). As to the kind of experiment: alpha-bungarotoxin binders on microarray, profiling panel, artefact control for SMM control protein annotation, biochemical, small-molecule microarray, Alexa647 label, 635/667 nm fluorescence (AID 1117). As to conditions: alpha-BTX-A647 binding fluorescence, higher = more signal.
Chain of Alpha-bungarotoxin (Bungarus multicinctus) (P60615 whole entry, looked up): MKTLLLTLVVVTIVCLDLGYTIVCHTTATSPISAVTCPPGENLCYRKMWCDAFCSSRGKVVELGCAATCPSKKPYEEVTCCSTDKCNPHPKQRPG

Activity calls are given as the source filed them.

Chain of Fibroblast growth factor 10 (Homo sapiens) (O15520 whole entry, looked up): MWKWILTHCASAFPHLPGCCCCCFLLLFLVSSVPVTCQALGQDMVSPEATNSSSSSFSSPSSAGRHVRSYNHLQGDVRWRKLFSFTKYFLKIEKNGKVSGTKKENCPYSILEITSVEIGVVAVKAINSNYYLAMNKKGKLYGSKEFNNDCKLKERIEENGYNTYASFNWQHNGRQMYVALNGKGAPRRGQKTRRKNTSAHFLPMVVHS

For the compound `CC(C)CON=C1C[C@@H](O)[C@@H](O)[C@@H]2[C@@H]3C(=O)N(c4ccc(F)cc4F)C(=O)[C@@H]3CC[C@@H]12`, the composite z-score was 0.622 in test [1]; -0.153 in [2]; -0.462 in test [3]; 0.585 in test [5]; 0.598 in test [6]; 0.321 in test [7]. For the same compound, the composite z-score in test [8] was 0.598; in test [9], 0.289; in test [10] it was -0.287; in [11], 0.463; in test [13] it was 0.339; in test [14], 0.0012. The composite z-score in test [15] was -0.541; in test [16], -0.0368; in test [17] it was -0.279; in [18], -0.0563; in test [19], 0.142; in test [20] it was 0.421. The results for the z-score in test [4] and in [12] were -0.817 (inactive) and -0.049, respectively.

On to `CCN1C(=O)[C@H]2[C@H]3[C@H](O)[C@H](O)CC(=NO[C@H](C)c4cn([C@@H]5COC[C@H]5O)nn4)[C@@H]3CC[C@H]2C1=O`, for which the composite z-score in test [1] was -0.428; in test [2] it was -0.19; in [3], -0.593; in [5] it was 0.46; in [6], -0.162; in test [7] it was 0.219. The composite z-score is -0.169 in [8]; 0.451 in test [9]; -0.322 in [10]; -0.137 in test [11]; 0.684 in [13]; -0.3 in test [14]. Besides, the composite z-score in test [15] is -0.4; in [16], -0.0445; in [17], -0.291; in test [18] it was 0.0043; in test [19] it was -0.0938; in [20] it was -0.23. Further, the z-score in test [4] is 0.299 (inactive); in test [12], -0.936.

Consider `COc1ccc(O[C@H]2C=C[C@@H](c3ccccc3)O[C@@H]2CON=C2c3cc(OC)ccc3O[C@H](c3cccc(OC)c3)[C@H]2O)cc1`, for which the composite z-score in test [1] is -0.177; in test [2], 0.242; in [3], -0.279; in test [5] it was 0.886; in [6], 0.192; in [7], 0.531. Also, the composite z-score in test [8] is 0.589; in [9], 0.434; in test [10] it was -0.393; in test [11], -0.382; in test [13], 0.804; in test [14] it was -0.0756. For the same compound, the composite z-score was 0.335 in test [15]; -0.0735 in [16]; 0.296 in test [17]; -0.106 in test [18]; 0.399 in [19]; 0.328 in [20]. Besides, the z-score in test [4] is 0.65 (inactive); in [12] it was -1.78.

For `CCN(CC)CC(O)CN1CCCCc2nc(C)c(C)cc21` (stereo not given), the composite z-score was -0.145 in test [1]; -0.33 in [2]; -0.485 in test [3]; 0.507 in test [5]; 0.709 in [6]; 0.256 in test [7]. Also, the composite z-score in test [8] is 0.42; in [9], 0.701; in test [10] it was 0.29; in test [11], -0.0592; in test [13], 0.31; in test [14] it was -0.397. The composite z-score in test [15] is -0.125; in test [16], -0.129; in [17] it was -0.138; in test [18] it was -0.0137; in [19], 0.579; in test [20], 0.695. Moreover, the z-score in [4] was -1.7 (inactive); in test [12] it was 0.932.

Consider `CC(C)=CCCC(C)=CCON=C1[C@H]2CCn3c(=O)n(-c4ccccc4)c(=O)n3[C@H]2[C@H](O)[C@@H]2O[C@H]12`, for which the composite z-score in test [1] is 1.05; in [2] it was -0.229; in [3], -0.55; in test [5], 0.726; in test [6] it was 1.26; in test [7] it was 0.752. Moreover, the composite z-score in test [8] was 1.25; in test [9] it was 0.912; in test [10] it was 0.722; in test [11], 1.35; in test [13], 0.802; in test [14], -0.198. Moreover, the composite z-score was -0.807 in [15]; -0.154 in test [16]; -0.102 in test [17]; -0.061 in [18]; 0.458 in [19]; 0.514 in test [20]. In addition, the z-score in test [4] is 1.77 (inactive); in test [12] it was -3.17.

For `Cc1cc2c(nc1C)CCCCN2CC(O)CN1CCCc2nc(-c3ccc(Br)cc3)ccc21` (stereo not given), the composite z-score was 0.704 in [1]; -0.0514 in test [2]; -0.332 in test [3]; 0.874 in test [5]; 0.62 in test [6]; 0.597 in test [7]. For the same compound, the composite z-score in test [8] was 1.21; in test [9] it was 0.446; in test [10], 0.481; in test [11] it was 0.599; in [13], 0.615; in [14], 0.114. Moreover, the composite z-score is -0.823 in [15]; 0.093 in test [16]; 0.304 in test [17]; 0.17 in test [18]; 0.404 in [19]; 0.888 in test [20]. The z-score in test [4] was 0.0168 (inactive); in test [12] it was -0.116.

The values are drawn from PubChem BioAssay.
